Bioassay records (PubChem BioAssay)
HepG2 tox: HepG2 cytotoxicity, counter-screen for TGF-b inhibitors. HepG2 CAGA-GFP viability, ATP luminescence, 18 h. Potency, µM (doses to about 46.1 µM), for inactives: at the top dose activity change, negative = cytotoxicity, hits mostly cytotoxic. AID 588856. hit rate 0.76% among 410,000
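CellTiter-Glo luminescence gave cytotoxicity after 18 hours at 37 degrees C. The cells were HepG2 CAGA-GFP in 1% FBS DMEM, stimulated with 500 pg/mL TGF-beta after compound addition. %Activity was normalised to no-cell wells (complete cell-killing) and DMSO (no toxicity), and curves were fitted and classified.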
S2 tox: viability counter-screen for ATXN expression inhibitors; Potency, µM (titrated, usually from 56.7 µM), hits mostly cytotoxic; AID 651635; hit rate 0.49% among 400,000; S2 cells (HEK-293 line with an ATXN2-luciferase reporter) viability, CellTiter-Fluor protease fluorescence, 24 h; also: nearly all actives have a fitted effect of over 40% in size
ATXN2 expr inh: inhibitors of ATXN2 expression. HEK-293 ATXN2-luciferase reporter, luminescence, 24 h. Potency, µM (titrated, usually from 57 µM), inactives show top-dose activity change, negative = inhibition, hits mostly inhibitors. hit rate 0.72% among 360,000. AID 1745845; also: % is scaled to controls: 0 for no effect and ±100 for the full control effect; nearly all actives have a fitted effect of over 55% in size
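qHTS (up to 57 uM final) was run with 24 h compound exposure of reporter cells at 37 °C. Each well was multiplexed: SteadyGlo luminescence measured ATXN2-luciferase expression after a fluorogenic Gly-Phe-AFC viability readout (25 uM final).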
RORgamma inh: ROR gamma (mouse) transcription inhibition. P51450. Drosophila S2 Gal4-RORgamma UAS-luciferase reporter, 20 h. Potency, µM (top dose mostly 53.6 µM), inactives show at the highest dose activity change, negative = inhibition, most hits filed as inhibitors. hit rate 5.4% among 310,000; also: % is scaled to controls: 0 for no effect and ±100 for the full control effect; nearly all actives have a fitted effect of over 60% in size
Target sequence (P51450 whole entry, looked up, the tested form may be a part): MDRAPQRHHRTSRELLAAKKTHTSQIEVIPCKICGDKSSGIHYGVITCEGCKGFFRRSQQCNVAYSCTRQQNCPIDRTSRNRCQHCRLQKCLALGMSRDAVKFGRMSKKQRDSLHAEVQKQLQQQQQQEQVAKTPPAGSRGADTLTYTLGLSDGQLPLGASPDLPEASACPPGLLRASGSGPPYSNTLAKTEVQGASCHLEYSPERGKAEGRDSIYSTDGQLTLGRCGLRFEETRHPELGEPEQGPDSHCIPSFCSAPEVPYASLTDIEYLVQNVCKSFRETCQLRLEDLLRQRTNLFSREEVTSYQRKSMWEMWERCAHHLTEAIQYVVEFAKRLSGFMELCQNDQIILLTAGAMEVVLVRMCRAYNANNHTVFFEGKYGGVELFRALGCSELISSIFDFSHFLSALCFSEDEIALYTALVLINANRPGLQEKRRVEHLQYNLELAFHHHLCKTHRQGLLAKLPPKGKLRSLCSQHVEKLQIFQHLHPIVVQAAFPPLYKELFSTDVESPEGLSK
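Compounds are pin-transferred onto Drosophila Schneider cells expressing a copper-inducible Gal4–ROR gamma transactivation domain fusion. After 1 hr, copper sulfate is added to 700 uM final; luciferase is read 20 hr later.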
TGFb inhibitor: blocks TGF-b signaling | Potency, µM (titrated, usually from 46.1 µM), inactives show at the highest dose activity, negative = inhibition, most hits filed as inhibitors | HepG2 CAGA-GFP TGF-b/SMAD3 reporter, GFP fluorescence, 18 h; TGF-beta stimulated, 500 pg/mL final | AID 588855 | hit rate 1.2% among 410,000; also: % is scaled to controls: 0 for no effect and ±100 for the full control effect; nearly all actives have a fitted effect of over 65% in size
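Cell-based qHTS in HEPG2 carrying a CAGA-GFP Smad reporter; compounds added before 500 pg/mL final TGF-beta, 18 h incubation at 37 degrees C, GFP fluorescence quantified per cell by imaging cytometry.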
Gal4-VP16 FLuc: inhibits Gal4-VP16 luciferase reporter, ROR gamma counter-screen; Potency, µM (top dose mostly 53.6 µM), for the others: at the highest dose activity, negative = inhibition, most hits filed as inhibitors; hit rate 3.5% among 310,000; AID 2546; Drosophila S2 Gal4-VP16 UAS-luciferase, luminescence, 20 h;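 also: Gal4-VP16 expression switched on by copper sulfate through the metallothionein promoter; % is scaled to controls: 0 for no effect and ±100 for the full control effect; nearly all actives have a fitted effect of over 50% in size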
Numbers without * were called inactive; i = inactive; ? = inconclusive; · = no result shown; [ ] = dose if it differs, or a comment. Hits are enriched below; roughly 6.3% of the tested compounds scored in any of these assays. Calls follow the shape of the dose curve; as a rule, active = well fitted curve in the direction sought with a large enough effect; inconclusive = small, poorly fitted or top-dose-only effect, or another doubt; inactive = no such curve, though single readings can be large; an effect the other way counts as inactive or inconclusive. Potency is read from the fitted curve at half-maximal effect.

SMILES	HepG2 tox	S2 tox	ATXN2 expr inh	RORgamma inh	TGFb inhibitor	Gal4-VP16 FLuc
COc1ccc(NC(=O)c2ccc3oc(=O)c(S(=O)(=O)c4ccc(F)cc4)cc3c2)cc1OC	-72.8%	?	-25.4%	·	11.2µM*	·
O=C(/C=C/c1ccc(/C=C/C(=O)Nc2ccc(C3=NCCN3)cc2)cc1)Nc1ccc(C2=NCCN2)cc1	·	·	·	14.9%	·	-3.6%
CN(C)CCNC(=O)c1ccc2c(c1)N(Cc1c(F)cccc1Cl)C(=O)c1ccccc1S2	-66.8%	i	22.4µM*	·	?	·
CCC(C)[C@@H](NC(=O)OC(C)(C)C)c1nnc(S(=O)(=O)Cc2cccc(C)c2)o1 (some centres undefined)	-101.2%	·	?	3.16µM*	8.91µM*	5.01µM*
C/C(=N\NC(=O)c1nnn(-c2nonc2N)c1CSc1ccc(C)cc1)c1cccnc1	-44.1%	i	·	·	-8.8%	·
Clc1ccc2nc[nH]c2c1	-40.6%	·	·	·	-21.2%	·
COc1ccc(O[C@H]2C=C[C@@H](c3ccccc3)O[C@H]2COC(=O)CC/C(C)=N/OCC[C@@H]2C=C[C@H](OC(C)=O)[C@H](COC(C)=O)O2)cc1	·	·	·	8.4%[10 µM]	·	-3.6%[10 µM]
CCC(C(=O)OCC(=O)NC1CCS(=O)(=O)C1)c1ccccc1 (centres undefined)	6.2%	i	-7.0%	·	-1.9%	·
CNC(=S)N1CCN(c2nc(-c3cccc(OC)c3)cs2)CC1	-2.4%	i	-23.5%	-1.5%	-18.1%	23.9%
O=c1c(/C=N/OCc2ccc(Cl)cc2Cl)c[nH]n1-c1cccc(Cl)n1	-45.3%	i	-12.0%	12.6µM*	-0.7%	20µM*
Cc1ccc(C(=O)NNC(=O)c2ccc3ccccc3c2O)cc1	-18.3%	i	-10.0%	14.1µM*	-0.6%	10µM*
COc1ccc(-n2ccnc(NCc3cccs3)c2=O)cc1	-12.5%	i	6.2%	·	-9.8%	·
COc1cccc(C(=O)N/N=C(\C)CC(=O)Nc2ccc(N(C)C)cc2)c1	-24.5%	i	8.9%	-30.4%	?	0.5%
COc1ccc(CNC(=O)c2sc3nc4n(c(=O)c3c2C)CCC4)cc1	16.2%	·	·	·	8.6%	·
CNC(=S)NNc1ccccc1[N+](=O)[O-]	3.0%	i	-26.7%	15.8µM*	0.0%	6.0%
CCOc1cc(/C=N/O)ccc1OCc1ccc([N+](=O)[O-])cc1	-9.6%	i	11.1%	1.5%	9.7%	-0.2%
O=C(Nc1ccc(-c2nc3ccccc3s2)c(OC(=O)c2ccccc2)c1)c1ccccc1	-4.7%	i	38.1%	1.26µM*	9.0%	-20.0%
COc1ccc(CNC(=S)Nc2cccc(F)c2)cc1	-1.5%	?	-6.3%	10µM*	-24.2%	6.31µM*
O=S(=O)(c1ccccc1)N1CCN(c2ccnc3cc(Cl)ccc23)CC1	-30.1%	?	12.6µM*	?	?	?
CCn1c(=O)c([N+](=O)[O-])c(Cl)c2ccccc21	-57.0%	35.5µM*	-5.3%[11.3 µM]	7.94µM*	?	8.91µM*
COCc1cc(CN2CCN(C)CC2)c(O)c2ncccc12	-1.3%	?	?	3.16µM*	0.0%	5.62µM*
Cc1ccc2nc3c(cc(C#N)c(=O)n3-c3nnc(SCc4ccccc4Cl)s3)c(=O)n2c1	8.7%	i	12.2%	·	19.2%	·
COc1ccc(NC(=O)C2Cc3c(-c4ccc5c(c4)OCO5)ccnc3O2)cc1OC (centres undefined)	-38.0%	2.51µM*	?	·	-5.7%	·
CCn1c(CNc2ccc(C(=O)O)cc2)nc2ccccc21	-5.5%	i	4.8%	10µM*	-7.6%	-0.6%
CCCCCCCCCCCCCCC[C@@H](O)[C@H](CO)NC(=O)CCCCCCC	·	·	·	-3.6%	·	-1.3%
SMILES	HepG2 tox	S2 tox	ATXN2 expr inh	RORgamma inh	TGFb inhibitor	Gal4-VP16 FLuc
CCOc1ccc(NC(=O)CCCN2C(=S)NC(C)(C)CC2C)cc1 (centres undefined)	1.1%	i	-20.6%	?	-0.5%	?
Cc1cc(F)ccc1S(=O)(=O)Nc1ccccc1C(=O)Nc1ccccc1-c1nc2ccccc2[nH]1	7.94µM*	·	?	-7.7%[10 µM]	?	?
O=C(Nc1ccc(Oc2ccnc3[nH]ccc23)c(F)c1)c1cccn(-c2ccc(F)cc2)c1=O	·	·	-19.3%	·	·	·
O=C(NCCc1ccccc1)c1ccc2c(c1)N(Cc1ccc(Cl)cc1)C(=O)CS2	-13.4%	?	-26.4%	·	?	·
CC(C)(C)C1CCc2onc(C(=O)Nc3cnn(Cc4ccc(F)cc4)c3)c2C1 (centres undefined)	-53.9%	i	?	?	-27.6%	15.8µM*
Cc1nc2ccn(Cc3ccco3)c(=O)c2cc1C(=O)NCc1ccc(Cl)cc1	-19.8%	·	·	·	10µM*	·
Cc1ccc(/C=C2\CCOC2=O)cc1	3.0%	i	17.3%	17.1%	-3.4%	-1.8%
O=S(=O)(c1ccc(NC(=S)N/N=C/c2ccc(N3CCOCC3)cc2)cc1)N1CCOCC1	7.6%	i	-20.2%	?	0.0%	6.31µM*
COc1ccc(Sc2nc(-c3ccccc3)ncc2C(=O)O)cc1	-9.9%	i	-25.2%	-5.2%	-7.1%	-10.1%
COc1ccc(S(=O)(=O)N2CCN(c3ccccc3)CC2)cc1-c1noc(C)n1	3.9%	·	·	·	10.6%	·
Cc1ccc2c(c1)CN(CCC(=O)NCc1cc(C)n(C)n1)CC(C)O2 (centres undefined)	·	i	·	·	·	·
Cc1cccc(NC(=O)c2nc[nH]c2C(=O)N[C@@H](Cc2ccccc2)C(=O)OCc2ccccc2)c1	-12.1%	i	-12.5%	2.24µM*	?	10µM*
FC(F)(F)c1cc(CCN2C(=S)NC[C@@H]2Cc2ccccc2)cc(C(F)(F)F)c1	-71.5%	·	?	3.55µM*	?	2.82µM*
CC1CCN(S(=O)(=O)c2ccc3c(c2)oc(=O)n3CC(=O)N2CCCCC2)CC1	-17.1%	i	3.5%	·	1.5%	·
O=C(N/N=C1\CC(c2ccccc2)Oc2ccccc21)c1cccnc1 (centres undefined)	-23.7%	i	?	5.62µM*	-23.5%	3.98µM*
O=C(O)Cc1cccc2c(=O)cc(-c3ccccc3)oc12	-4.5%	i	5.7%	·	22.9%	·
COCC(=O)O	·	·	·	3.8%	·	8.5%
O=C(Cn1ncc2c(Cl)cccc21)NCc1cccc(Cl)c1	-5.9%	i	-2.5%	·	-13.0%	·
COc1ccc(/C=N/NC(=O)c2ccn[nH]2)cc1COc1ccc(F)cc1	-19.4%	i	13.9%	18.6%	-24.9%	-6.6%
Cc1ccccc1C(=O)NC(=S)Nc1ccc(S(=O)(=O)N2CCOCC2)cc1	-9.1%	i	-35.2%	20µM*	13.5%	17.8µM*
C=CCn1c(SCC(=O)Nc2ccc(-c3nc4ccc(C)cc4s3)cc2)nnc1-c1ccccc1	-55.2%	?	-5.4%	14.1µM*	?	12.6µM*
COc1ccc(C(=O)NNC(=O)c2ccc3ccccc3c2O)cc1	-33.5%	i	-44.4%	·	-3.6%	·
O=c1[nH]sc2ccccc12	-7.2%	i	?	0.398µM*	-7.1%	3.55µM*
